Screening data deposited in PubChem BioAssay by National Center for Advancing Translational Sciences (NCATS).
Hits are enriched below; roughly 19% of the tested compounds scored in any of these assays.
TDP1 cell noCPT – qHTS for Inhibitors of human tyrosyl-DNA phosphodiesterase 1 (TDP1): qHTS in cells in absence of CPT; Potency, µM (top dose mostly 46.2 µM), without a hit: top-dose activity change, negative = growth inhibition, usual class: inhibitors; DT40 Tdp1-/- hTDP1 cells, no CPT, ATP luminescence, 48 h; 420,000 tested, 15% active; note: potency is the fitted concentration of half-maximal effect; nearly all actives have a fitted effect of over 55% in size
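Camptothecin absent (DMSO only). Human TDP1-complemented DT40 knockout cells, 400 cells/well, 37 °C for minimum 48 hr; ATP measured via CellTiter-Glo, 30 min dark incubation, luminescence.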
ELG1 repair inh – qHTS screen for small molecules that inhibit ELG1-dependent DNA repair in human embryonic kidney (HEK293T) cells expressing luciferase-tagged ELG1; HEK293T ELG1-luciferase reporter, luminescence, 16 h; DNA damage induced by 5-fluorouridine; Potency, µM (top dose mostly 46.1 µM), for inactives: top-dose activity change, negative = inhibition, usual class: inhibitors; 330,000 tested, 2.3% active; AID 504467, 2011; note: potency is the fitted concentration of half-maximal effect; nearly all actives have a fitted effect of over 55% in size
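Luminescence from the luciferase reporter, measured 30 min after ONE-Glo reagent at room temperature, was the read-out. Beforehand, 2,000 cells per well were exposed for 16 hr at 37 °C to 5-fluorouridine together with compound or vehicle.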
DT40 TDP1 CPT – qHTS for Inhibitors of human tyrosyl-DNA phosphodiesterase 1 (TDP1): qHTS in cells in presence of CPT; chicken DT40 Tdp1-/-;hTDP1 cells + 20 nM CPT, ATP luminescence, 48 h; 420,000 tested, 12% active; Potency, µM (titrated, usually from 46.2 µM), without a hit: top-dose activity change, negative = growth inhibition, most hits filed as inhibitors; AID 686979, 2013; note: potency is the fitted concentration of half-maximal effect; nearly all actives have a fitted effect of over 55% in size
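Cell growth measured by CellTiter-Glo luminescence after a minimum 48 h, 37 C compound exposure with 20 nM CPT in Tdp1-knockout DT40 cells stably expressing hTDP1, seeded 400/well; qHTS titration format.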
HT1080 IDH1KD tx – qHTS for induction of synthetic lethality in tumor cells producing 2HG: qHTS for the HT-1080-IDH1KD cell line. Potency, µM (series often up to 46.1 µM), for the others: at the highest dose activity, negative = toxicity, usual class: cytotoxic. HT-1080 IDH1 knockdown viability, ATP luminescence, 48 h. AID 686971, 2013. 360,000 tested, 2% active;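 note: potency is the fitted concentration of half-maximal effect; 0% = DMSO wells and -100% = cell-free medium wells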
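Using the IDH1-knockdown HT-1080 line run in the same batch and compound series as the NT line, viability after 48 h at 37 °C was determined by CellTiter-Glo luminescence and expressed as % activity.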
HT1080-NT tox – qHTS for induction of synthetic lethality in tumor cells producing 2HG: qHTS for the HT-1080-NT fibrosarcoma cell line; HT-1080-NT fibrosarcoma viability, CellTiter-Glo ATP luminescence, 48 h; Potency, µM (titrated, usually from 46.1 µM), for inactives: top-dose activity, negative = less viability, actives largely listed as cytotoxic; 360,000 tested, 1.6% active; AID 686970, 2013;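 note: NT is the 2HG producing partner of a matched IDH1 knockdown line; potency is the fitted concentration of half-maximal effect; 0% = DMSO-treated cells and -100% = media-only wells without cells; nearly all actives have a fitted effect of over 55% in size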
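Luminescent CellTiter-Glo readout after 48 hours of compound exposure at 37 degrees C defined viability of HT-1080-NT cells. Activity was normalized to DMSO wells and cell-free media wells; concentration-response curves were fitted and assigned curve classes.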
IL1B secr inh – qHTS for Inhibitors of Inflammasome Signaling: IL-1-beta AlphaLISA Primary Screen. 360,000 tested, 4.7% active. THP-1 LPS/ATP IL-1B secretion, AlphaLISA, 16 h; stronger effect = lower value. activity change, % at 57.5 µM. AID 743279, 2014; in the data active = activity change below about -50%; inconclusive = mostly about -30% to -49%
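THP-1 cells pretreated 1 hr with compounds (up to 57.5 uM final), then stimulated with LPS (250 ng/mL final) plus ATP (1.25 mM final); secreted IL-1B measured by AlphaLISA after 16 hr, decreased signal indicating inhibition.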
Starred values were filed as active, the others as inactive; u = inconclusive; x = no result shown. Unless noted, calls come from the whole dose curve; as a rule, active = well fitted curve in the direction sought with a large enough effect; inconclusive = small, poorly fitted or top-dose-only effect, or another doubt; inactive = no such curve, though single readings can be large; an effect the other way counts as inactive or inconclusive. Unless noted, % is set by controls: 0 for no effect and ±100 for the full control effect.

SMILES	TDP1 cell noCPT	ELG1 repair inh	DT40 TDP1 CPT	HT1080 IDH1KD tx	HT1080-NT tox	IL1B secr inh
COc1ccccc1CNc1ncncc1-c1ccccc1Cl	-10%	x	3%	x	x	x
CN(CC(=O)Nc1ccc(Cl)c(C(F)(F)F)c1)C(=O)c1ccc(OCC2CCCO2)cc1 (stereo unspecified)	16µM*	-16%	18µM*	u	-15%	-22
COc1ccc(S(=O)(=O)NCc2ccco2)cc1NC(=O)c1ccccc1	u	-9%	u	u	-26%	-12
CCCC(=O)NC(c1cccs1)c1cc([N+](=O)[O-])c2cccnc2c1O (stereo unspecified)	13µM*	-17%	23µM*	u	-29%	u
Cc1cc(O)cc(O)c1C(=O)Cc1ccccc1	u	10µM*	-30%	-11%	-1%	-20
CCOc1ccc(NC(=O)Cc2coc3ccc(C)cc23)cc1	21µM*	x	16µM*	x	x	x
CC(=O)c1ccc(NC(=O)C2CCC(CNS(=O)(=O)c3cccs3)CC2)cc1 (stereo unspecified)	-2%	x	9%	x	x	x
COC(=O)c1ccc(N2CCN(C(=O)C3CC3)CC2)c([N+](=O)[O-])c1	0%	-6%	21%	2%	2%	21
Cc1cccc(/C=C/c2onc(C)c2S(=O)(=O)N2CCC(C(=O)N3CCCCCC3)CC2)c1	23µM*	u	u	-3%	-7%	u
CCOc1ccccc1NC(=O)CCC(=O)Nc1ccccc1OCC	-6%	u	4%	-1%	1%	27
COc1ccc(CN(C)C(=O)Cn2cnc3c(NCc4ccccc4)ncnc32)cc1OC	u	u	u	-2%	-1%	-1
Cc1sc(N)nc1-c1cccc([N+](=O)[O-])c1	1%	x	4%	x	x	x
COc1cccc(-n2nnc(S(=O)(=O)c3ccc(C)cc3)c2N)c1	23µM*	u	u	1%	0%	0
O=c1cc(N2CCC(Cc3ccccc3)CC2)[nH]c(=O)n1C1CCCCC1	16µM*	13%	u	2%	10%	24
CCOC(=O)c1c(C)oc2c1c(C(c1cccnc1)N1CCCCC1)c(O)c1ccccc12 (stereo unspecified)	u	u	u	-4%	6%	33
COc1ccc(N2CCN(C(=O)CSCc3ccc(C)cc3)CC2)cc1	18µM*	x	21µM*	x	x	x
COC(=O)[C@]1(C)N[C@H](c2ccc(-c3cccc(Cl)c3)cc2)[C@@H]2C(=O)N(C)C(=O)[C@@H]21	u	-2%	u	-3%	0%	-24
CCOC(=O)c1[nH]c(C)c(/C(O)=C2\C(=O)C(=O)N(CCCN3CCOCC3)C2c2cccs2)c1C (stereo unspecified)	-11%	6%	24%	21µM*	9.2µM*	9
O=C(NCC1CCN(C(=O)c2c(F)c(F)c(F)c(F)c2F)CC1)c1c(F)c(F)c(F)c(F)c1F	u	2%	u	1%	0%	0
COc1ccc(-c2noc(CC(=O)Nc3cc(OC)ccc3OC)n2)cc1	16µM*	x	23µM*	x	x	x
Cn1c(C(=O)NCc2ccc(F)cc2)cc2c(=O)n(C)c3ccccc3c21	5%	x	5%	x	x	x
COC(=O)[C@]12CCCCC=C1N(CCc1ccc(OC)c(OC)c1)C(=O)[C@H](CC(=O)N1CCCCC1)C2	u	x	u	15%	12%	-13
CN(C)c1ccc(C(=C2c3ccccc3-c3ccccc32)c2ccc(N(C)C)cc2)cc1	1%	x	-8%	x	x	x
CCc1ccc(NC(=O)c2ccc(F)c(S(=O)(=O)N(CC)c3ccccc3)c2)cc1	8.2µM*	u	u	u	-24%	18
CC(C)(C)c1ccc(NC(=O)CON=C(N)c2ccccc2)cc1	29µM*	10%	u	-1%	-1%	8
SMILES	TDP1 cell noCPT	ELG1 repair inh	DT40 TDP1 CPT	HT1080 IDH1KD tx	HT1080-NT tox	IL1B secr inh
OCc1ccccc1-c1ccc2nccn2c1	-16%	x	-15%	15%	19%	-7
CC(NC(=O)CC(c1ccccc1)c1cc(Cl)ccc1O)c1ccccc1 (stereo unspecified)	21µM*	-26%	15µM*	u	-15%	u
COC(=O)CCNC(=O)Cc1ccc(S(=O)(=O)N2CCCCC2)s1	u	9%	-24%	16%	23%	6
Oc1c(Br)cc(Br)cc1C=Nc1cccnc1	21µM*	-17%	u	-5%	-10%	10
CC(=O)NNC(=S)NC(=O)C(c1ccccc1)c1ccccc1	16µM*	-20%	8.2µM*	u	u	100
COc1cccc2nc3cc(C)c(C)cc3nc12	18µM*	u	13µM*	8.2µM*	18µM*	-4
O=C(c1ccc(N2C(=O)c3ccccc3C2=O)cc1)N1CCN(S(=O)(=O)c2ccccc2F)CC1	-28%	x	-2%	-1%	-2%	16
COc1ccc(OC)c(NC(=O)CSCc2cnn(-c3ccccc3)c2-n2cccc2)c1	16µM*	-15%	u	-4%	-17%	-11
CC(C)C[C@@H](COCc1ccc(Cl)cc1)N1CCN(C(=O)c2ccc(C(F)(F)F)cc2)CCC1=O	21µM*	x	u	u	u	u
Cc1onc(-c2ccccc2)c1C(=O)N1CCN(c2ncccc2C(F)(F)F)CC1	u	-7%	23µM*	12%	12%	-8
Cc1cccc2cc3c(N)c(C(=O)N4CCc5ccccc54)sc3nc12	2.9µM*	-2%	3.7µM*	u	-29%	0
O=C(/C=C/c1cccs1)Nc1ccc(N2CCOCC2)c(S(=O)(=O)Nc2ccccc2Cl)c1	23µM*	u	u	-29%	4%	u
COC(=O)C1CCN(C2CN(Cc3ccc([N+](=O)[O-])cc3)S(=O)(=O)C2)CC1 (stereo unspecified)	u	x	u	13%	7%	55
CCn1cc(C(=O)N2CCc3ccccc32)c(=O)c2cc(S(=O)(=O)N3CC(C)CC(C)C3)ccc21 (stereo unspecified)	u	u	15µM*	15%	-3%	-9
COc1cc(C(=O)COC(=O)c2ccncc2)cc(OC)c1OC	-6%	u	-2%	2%	-3%	-2
COc1cc(OC)cc(C(=O)N[C@H](C(=O)Nc2c(C)n(C)n(-c3ccccc3)c2=O)C(C)C)c1	u	-3%	u	2%	6%	-3
